# Reference: PubChem BioAssay (Tox21)
# Inconclusive results are not listed. Entries that show only a call come without a potency. The source made the active and inactive calls. Unless noted, the call rests on the fitted dose curve; in most records, active means well fitted curve in the direction sought with a large enough effect in the repeat runs; inconclusive means weak or mixed curves; inactive means no such curve, though single readings can be large; an effect the other way counts as inactive or inconclusive.
# Assays:
# [1] = qHTS assay to identify small molecule antagonists of the glucocorticoid receptor (GR) signaling pathway - cell viability counter screen (AID 720693); further: nearly all actives have a fitted effect of over 55% in size
# [2] = qHTS assay for identifying genotoxic compounds that show differential cytotoxicity against isogenic chicken DT40 cell lines with known DNA damage response pathways - wild type cell line (AID 743012); further: nearly all actives have a fitted effect of over 60% in size
# Procedure, shortened: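 Endpoint: CellTiter-Glo luminescence, 30 min RT. Cells: wild type DT40, 300/well. Exposure: compounds in DMSO, 40 h, 37 C/5% CO2, after ~0.5 h pre-incubation.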
# [3] = qHTS assay for identifying genotoxic compounds that show differential cytotoxicity against isogenic chicken DT40 cell lines with known DNA damage response pathways - Rev3 mutant cell line (AID 743014); further: nearly all actives have a fitted effect of over 55% in size; further: potency means the concentration at half of the fitted maximal effect
# [4] = qHTS assay for identifying genotoxic compounds that show differential cytotoxicity against isogenic chicken DT40 cell lines with known DNA damage response pathways - Rad54/Ku70 mutant cell line (AID 743015); further: nearly all actives have a fitted effect of over 60% in size
# [5] = qHTS assay to identify small molecule antagonists of the androgen receptor (AR) signaling pathway using the MDA cell line - cell viability counter screen (AID 743041; further: nearly all actives have a fitted effect of over 45% in size)
# Procedure, shortened: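 In this qHTS counter assay, fluorescence intensity after CellTiter-Fluor addition indicated viability of MDA-kb2 AR-luc cells given compounds and R1881 for 16 h at 37C.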
# [6] = qHTS assay to identify small molecule antagonists of the thyroid receptor (TR) signaling pathway (AID 743065); further: series mostly up to about 70 µM; nearly all actives have a fitted effect of over 55% in size
# Procedure, shortened: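 GH3.TRE-Luc rat pituitary cells carrying two TR response elements driving luciferase were plated for 4 h, given compound plus 1 nM T3 (final), and incubated 23.5 h at 37 C. ONE-Glo luminescence measured reporter inhibition; CellTiter-Fluor fluorescence tracked cytotoxicity.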
# [7] = tested on: thyroid hormone receptor (rat, GH3 cells); experiment: qHTS assay to identify small molecule agonists of the thyroid receptor (TR) signaling pathway (AID 743066; calls by dose curve)
# [8] = target: Estrogen receptor (Homo sapiens) (UniProt P03372); experiment: qHTS assay to identify small molecule antagonists of the estrogen receptor alpha (ER-alpha) signaling pathway (AID 743069; active means well fitted curve in the direction sought with a large enough effect in the signal ratio in the repeat runs, not every such curve was filed as active; the % refers to the signal ratio)
# Procedure, shortened: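 A 17beta-estradiol challenge was applied right after compound transfer to ER-alpha-UAS-bla HEK293 cells previously kept in charcoal-stripped serum. Plates stood 18 hr at 37C and 5% CO2; fluorescence was read following 2 hr FRET substrate loading at room temperature.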
# [9] = qHTS assay to identify small molecule antagonists of the estrogen receptor alpha (ER-alpha) signaling pathway - cell viability counter screen (AID 743074; calls by dose curve;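 further: HEK293 cells carrying ER-alpha-UAS-bla reporter stimulated with 17beta-estradiol; nearly all actives have a fitted effect of over 45% in size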)
# [10] = target: Estrogen receptor (Homo sapiens) (UniProt P03372); experiment: qHTS assay to identify small molecule agonists of the estrogen receptor alpha (ER-alpha) signaling pathway (AID 743075; calls by dose curve;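 further: HEK293 GripTite cells with ER-alpha and UAS-driven beta-lactamase reporter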)
# [11] = target: Estrogen receptor (Homo sapiens) (UniProt P03372); experiment: qHTS assay to identify small molecule agonists of the estrogen receptor alpha (ER-alpha) signaling pathway using the BG1 cell line (AID 743079); further: nearly all actives have a fitted effect of over 20% in size
# [12] = qHTS assay to identify small molecule antagonists of the estrogen receptor alpha (ER-alpha) signaling pathway using the BG1 cell line (AID 743080; calls by dose curve;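 further: BG1 cells stimulated with 17beta-estradiol alongside compound; series mostly up to about 70 µM; nearly all actives have a fitted effect of over 25% in size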)
# Procedure, shortened: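 BG1-Luc-4E2 cells (endogenous full-length ER-alpha, 4xERE luciferase) hormone-starved 5 days in charcoal-stripped FBS, plated 4,000/well for 24 h, then compound plus 17beta-estradiol for 21.5 h at 37 C; ONE-Glo luminescence read.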
# [13] = qHTS assay to identify small molecule antagonists of the estrogen receptor alpha (ER-alpha) signaling pathway using the BG1 cell line - cell viability counter screen (AID 743081);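 further: compound given together with 17beta-estradiol as the ER stimulus; series mostly up to about 70 µM; nearly all actives have a fitted effect of over 45% in size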
# Aromatase (Homo sapiens) = Aromatase (Homo sapiens) (UniProt P11511); experiment: qHTS assay to identify aromatase inhibitors (AID 743083); further: series mostly up to about 70 µM; nearly all actives have a fitted effect of over 55% in size
# [14] = qHTS assay to identify small molecule antagonists of the thyroid receptor (TR) signaling pathway - cell viability counter screen (AID 743064); further: nearly all actives have a fitted effect of over 50% in size
# Procedure, shortened: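 Same-well viability check: GH3.TRE-Luc cells stimulated with 1 nM T3 alongside test compound for 23.5 h, followed by CellTiter-Fluor fluorescence.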
# [15] = qHTS assay to identify small molecule antagonists of the androgen receptor (AR) signaling pathway - cell viability counter screen (AID 743033; further: nearly all actives have a fitted effect of over 45% in size)
# Sequence of Estrogen receptor (Homo sapiens) (P03372 whole entry, looked up): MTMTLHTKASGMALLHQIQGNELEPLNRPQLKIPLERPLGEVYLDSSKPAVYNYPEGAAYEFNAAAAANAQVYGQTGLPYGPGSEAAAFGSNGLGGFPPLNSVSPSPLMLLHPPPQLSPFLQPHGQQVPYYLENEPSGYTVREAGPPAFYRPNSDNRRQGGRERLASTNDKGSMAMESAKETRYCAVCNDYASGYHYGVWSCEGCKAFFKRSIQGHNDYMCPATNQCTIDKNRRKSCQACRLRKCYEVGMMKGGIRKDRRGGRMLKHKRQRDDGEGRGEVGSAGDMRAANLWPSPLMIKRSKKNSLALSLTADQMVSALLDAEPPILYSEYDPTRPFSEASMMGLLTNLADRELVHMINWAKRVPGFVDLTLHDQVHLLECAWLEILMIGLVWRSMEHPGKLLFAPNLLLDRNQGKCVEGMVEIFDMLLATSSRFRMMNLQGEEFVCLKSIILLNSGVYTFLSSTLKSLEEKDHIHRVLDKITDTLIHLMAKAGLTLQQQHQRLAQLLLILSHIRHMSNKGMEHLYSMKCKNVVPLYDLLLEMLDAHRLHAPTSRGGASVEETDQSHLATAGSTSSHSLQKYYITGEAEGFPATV
# Sequence of Aromatase (Homo sapiens) (P11511 whole entry, looked up): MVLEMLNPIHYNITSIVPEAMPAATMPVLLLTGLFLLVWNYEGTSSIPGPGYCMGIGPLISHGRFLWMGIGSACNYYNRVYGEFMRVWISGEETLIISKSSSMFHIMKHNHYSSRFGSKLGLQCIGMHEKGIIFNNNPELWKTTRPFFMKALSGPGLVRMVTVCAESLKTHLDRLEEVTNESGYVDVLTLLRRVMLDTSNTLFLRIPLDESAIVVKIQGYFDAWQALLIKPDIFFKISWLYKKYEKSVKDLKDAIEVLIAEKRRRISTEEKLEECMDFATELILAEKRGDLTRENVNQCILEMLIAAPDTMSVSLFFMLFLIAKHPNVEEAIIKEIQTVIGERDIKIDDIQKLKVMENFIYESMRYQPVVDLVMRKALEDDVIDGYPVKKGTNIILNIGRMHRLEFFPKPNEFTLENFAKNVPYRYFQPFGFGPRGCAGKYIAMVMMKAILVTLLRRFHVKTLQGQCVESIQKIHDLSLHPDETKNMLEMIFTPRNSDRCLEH
Structure (SMILES),outcome [1],Potency [2],Potency [3],Potency [4],outcome [5],Potency [6],outcome [7],Potency [8],Potency [9],Potency [10],Potency [11],Potency [12],outcome [13],Potency (Aromatase (Homo sapiens)),Potency [14],outcome [15]
CC(C)(C)OOC(C)(C)C,inactive,inactive,inactive,inactive,inactive,inactive,inactive,inactive,inactive,inactive,inactive,inactive,inactive,inactive,–,–
Cc1cc(Cl)ccc1O,inactive,inactive,inactive,inactive,inactive,inactive,inactive,–,inactive,–,–,–,inactive,inactive,inactive,–
C#CC(C)(C)NC(=O)c1cc(Cl)cc(Cl)c1,inactive,–,68.6 µM (active),inactive,inactive,inactive,inactive,–,inactive,–,–,–,inactive,inactive,inactive,inactive
